PubChem BioAssay (Tox21)
Results filed as inconclusive are left out. Active and inactive are the calls of the source. Unless noted, calls come from the whole dose curve; as a rule, active = well fitted curve in the direction sought with a large enough effect in the repeat runs; inconclusive = weak or mixed curves; inactive = no such curve, though single readings can be large; an effect the other way counts as inactive or inconclusive.

Tests used:
[1] = biological target: Thyrotropin receptor (Homo sapiens) (UniProt P16473); test: qHTS assay to identify small molecule agonists of the thyroid stimulating hormone receptor (TSHR) signaling pathway (AID 1224843; calls by dose curve; note: nearly all actives have a fitted effect of over 45% in size)
Thyrotropin receptor (Homo sapiens), sequence (P16473 whole entry, looked up): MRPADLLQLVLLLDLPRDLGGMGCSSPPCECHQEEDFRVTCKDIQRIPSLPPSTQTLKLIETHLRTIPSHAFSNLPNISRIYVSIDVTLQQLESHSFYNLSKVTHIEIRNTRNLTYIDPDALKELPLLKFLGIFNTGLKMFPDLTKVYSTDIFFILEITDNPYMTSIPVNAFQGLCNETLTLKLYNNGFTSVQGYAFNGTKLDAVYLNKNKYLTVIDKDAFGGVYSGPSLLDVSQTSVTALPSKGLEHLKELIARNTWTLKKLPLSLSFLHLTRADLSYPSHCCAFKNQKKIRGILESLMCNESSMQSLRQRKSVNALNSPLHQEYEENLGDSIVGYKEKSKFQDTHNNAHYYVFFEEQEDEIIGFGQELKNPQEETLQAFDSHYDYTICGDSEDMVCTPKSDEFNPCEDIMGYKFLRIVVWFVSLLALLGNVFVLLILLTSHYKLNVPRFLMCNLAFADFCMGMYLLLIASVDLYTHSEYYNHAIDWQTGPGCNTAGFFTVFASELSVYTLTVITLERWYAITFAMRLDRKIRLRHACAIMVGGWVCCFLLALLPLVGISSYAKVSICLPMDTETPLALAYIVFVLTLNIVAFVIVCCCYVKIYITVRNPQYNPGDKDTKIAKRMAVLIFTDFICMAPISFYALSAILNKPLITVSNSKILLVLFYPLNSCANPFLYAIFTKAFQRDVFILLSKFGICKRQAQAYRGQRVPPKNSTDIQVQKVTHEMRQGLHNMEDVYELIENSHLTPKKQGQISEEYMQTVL
In short: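 Steps: seed 800 TSHR-HEK293 cells per well; add test compound and hold 30 min at ambient temperature; dispense cAMP-d2 then anti-cAMP cryptate; incubate 1 h at ambient; measure fluorescence intensity.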

[2] = qHTS assay to identify small molecule agonists of the hypoxia (HIF-1) signaling pathway - cell viability counter screen (AID 1224844; calls by dose curve; note: nearly all actives have a fitted effect of over 50% in size)
In short: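 Luminescent ATP content (CellTiter-Glo, 30 min, room temperature) served as the viability measure in HRE-bla ME-180 cells exposed to compounds for 17 hrs in low-serum medium (0.5% dialyzed FBS).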

[3] = qHTS assay to identify small molecule agonists of H2AX (AID 1224845; active = well fitted activation curve with a large enough effect in the signal ratio in the repeat runs, not every such curve was filed as active; the % refers to the signal ratio)
In short: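 Wild-type CHO-K1 cells, plated overnight, exposed 3hr at 37C to 15 concentrations (0.76% DMSO final). Lysed, then HTRF anti-pH2AX (S139) cryptate and anti-H2AX-d2 antibodies, 24 hr room temperature; 665/620 nm emission read.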

[4] = qHTS assay to identify small molecule agonists of the hypoxia (HIF-1) signaling pathway (AID 1224846; active = well fitted activation curve with a large enough effect in the signal ratio in the repeat runs, not every such curve was filed as active; the % refers to the signal ratio)
In short: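 Measured by blue/green FRET after loading CCF4-AM: beta-lactamase expressed from a hypoxia response element in ME-180 cells. Test agents were delivered in DMSO and left 17 hrs; cells had been plated 5 hrs earlier in low-serum (0.5% dialyzed FBS) medium.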

[5] = qHTS assay to identify small molecule agonists of H2AX - cell viability counter screen (AID 1224847; calls by dose curve; note: top concentration of the series differs between compounds; nearly all actives have a fitted effect of over 30% in size)
In short: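 For this counter screen, overnight-attached CHO-K1 cells received test compounds (15 concentrations, 0.76% DMSO final); 3 hr later at 37C, CellTiter-Glo reagent was added and luminescence recorded after 30 min at room temperature.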

[6] = qHTS RealTime-Glo MT Cell Viability Assay in HepG2 cells - 24 hour (AID 1224867); note: nearly all actives have a fitted effect of over 50% in size
In short: (§1)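 HepG2 suspension premixed with RealTime-Glo reagents is plated at 600 cells per well and left 5 h at 37 C/5% CO2. Compounds in DMSO then go in, and bioluminescence reflecting viable cell number is recorded over 40 h.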

[7] = qHTS RealTime-Glo MT Cell Viability Assay in HEK293 cells - 32 hour (AID 1224868); note: top concentration of the series differs between compounds; nearly all actives have a fitted effect of over 50% in size
In short: (§2)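 Reads taken at 0, 8, 16, 24, 32 and 40 h from the same wells. HEK293 cells (600/well) carried RealTime-Glo reagents from seeding, with compound added after a 5 h settle at 37 C.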

[8] = A CellTox Green Cytotoxicity Assay to monitor cytotoxicity in HEK293 cells - 0 hour (AID 1224869); note: nearly all actives have a fitted effect of over 50% in size
In short: (§3)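 Each value comes from one timepoint of a single continuous run in which HEK293 cells with CellTox Green were exposed to compound for up to 40 h at 37 C, dye fluorescence rising with cell death.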

[9] = qHTS RealTime-Glo MT Cell Viability Assay in HepG2 cells - 40 hour (AID 1224870); note: nearly all actives have a fitted effect of over 50% in size
In short: (§4)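 HepG2 cells (600/well) mixed with RealTime-Glo MT reagent, settled 5 h at 37 C/5% CO2 before compound addition. Nonlytic NanoLuc luminescence from viable-cell prosubstrate reduction read repeatedly during 40 h treatment at 37 C.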

[10] = A CellTox Green Cytotoxicity Assay to monitor cytotoxicity in HEK293 cells - 40 hour (AID 1224871); note: nearly all actives have a fitted effect of over 45% in size
In short: as §3

[11] = qHTS RealTime-Glo MT Cell Viability Assay in HEK293 cells - 16 hour (AID 1224872)
In short: as §2

[12] = qHTS RealTime-Glo MT Cell Viability Assay in HepG2 cells - 8 hour (AID 1224873); note: nearly all actives have a fitted effect of over 55% in size
In short: as §4

[13] = qHTS RealTime-Glo MT Cell Viability Assay in HEK293 cells - 40 hour (AID 1224874); settings: RealTime-Glo luminescence; max response: stronger effect = lower value; note: nearly all actives have a fitted effect of over 50% in size
In short: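 qHTS format; HEK293 cells with NanoLuc/prosubstrate reagent, 37 C/5% CO2 for 5 h pre-dosing; compounds 23 nL in DMSO; luminescence at each time point reflects viable cells.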

[14] = A CellTox Green Cytotoxicity Assay to monitor cytotoxicity in HEK293 cells - 24 hour (AID 1224875); note: nearly all actives have a fitted effect of over 45% in size
In short: as §3

[15] = A CellTox Green Cytotoxicity Assay to monitor cytotoxicity in HepG2 cells - 16 hour (AID 1224876); note: nearly all actives have a fitted effect of over 45% in size
In short: (§5)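 Continuous culture of HepG2 cells with a membrane-impermeant DNA dye; rising fluorescence marks dead cells. Compound exposure lasted up to 40 h at 37 C, with reads every 8 h from 0 h.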

[16] = qHTS RealTime-Glo MT Cell Viability Assay in HepG2 cells - 32 hour (AID 1224877); note: nearly all actives have a fitted effect of over 55% in size
In short: as §1

[17] = A CellTox Green Cytotoxicity Assay to monitor cytotoxicity in HepG2 cells - 24 hour (AID 1224878); note: nearly all actives have a fitted effect of over 45% in size
In short: as §5

[18] = A CellTox Green Cytotoxicity Assay to monitor cytotoxicity in HepG2 cells - 40 hour (AID 1224879); note: nearly all actives have a fitted effect of over 40% in size
In short: as §5

[19] = qHTS assay to identify small molecule antagonists of the estrogen related receptor (ERR) signaling pathway from Tox21 library (AID 1224848); note: nearly all actives have a fitted effect of over 50% in size
In short: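 Luminescent reporter read-out (ONE-Glo) from NTP's ERR cell line after 18 h treatment at 37 C with DMSO-dissolved Tox21 compounds; cells pre-plated 6 h beforehand at 2,000 per well.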

[20] = qHTS assay to identify small molecule agonists of the estrogen related receptor (ERR) signaling pathway from Tox21 library (AID 1224849; calls by dose curve; note: nearly all actives have a fitted effect of over 15% in size); settings: ERR reporter cell line, ONE-Glo luciferase, 18 h; at 92.4 µM (top of the series) unless noted
In short: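 We plated ERR reporter cells, waited 6 h, added compounds in DMSO by pin tool and incubated them 18 h at 37 C. ONE-Glo was then added and luminescence read after 30 min.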
% is set by controls: 0 for no effect and ±100 for the full control effect.

CCCc1ccc(OC)cc1
inactive: Potency [1] | Potency [2] | Potency [3] | outcome [4] | Potency [5] | outcome [6] | Potency [7] | Potency [8] | Potency [9] | Potency [10] | Potency [11] | outcome [12] | max response [13] 11.9% | Potency [14] | Potency [15] | Potency [16] | Potency [17] | Potency [18]

CC(C)NC(=O)c1ccccc1N
inactive: Potency [1] | Potency [2] | Potency [3] | outcome [4] | Potency [5] | outcome [6] | Potency [7] | Potency [8] | Potency [9] | Potency [10] | Potency [11] | outcome [12] | max response [13] 0.226% | Potency [14] | Potency [15] | Potency [16] | Potency [17] | Potency [18]

CCc1ccc(C(=O)C(C)CN2CCCCC2)cc1 (stereo not given)
inactive: Potency [1] | Potency [2] | Potency [3] | outcome [4] | Potency [5] | outcome [6] | Potency [7] | Potency [8] | Potency [9] | Potency [11] | outcome [12] | max response [13] 7.68% | Potency [14] | Potency [15] | Potency [16] | Potency [17] | Potency [18]

CCOc1ccc(NC(C)=O)cc1N
inactive: Potency [1] | Potency [2] | Potency [3] | outcome [4] | Potency [5] | Potency [19] | activity change, positive = activation [20] 8.88% | Potency [7] | Potency [8] | Potency [10] | Potency [11] | outcome [12] | max response [13] 3.81% | Potency [14] | Potency [15] | Potency [16] | Potency [17] | Potency [18]

CC1(C)CC(=O)CC(C)(C)N1
inactive: Potency [1] | Potency [2] | Potency [3] | outcome [4] | Potency [5] | outcome [6] | Potency [7] | Potency [8] | Potency [9] | Potency [10] | Potency [11] | outcome [12] | max response [13] 0.817% | Potency [14] | Potency [15] | Potency [16] | Potency [17] | Potency [18]

CCCCCCCCCCCCCCCCCCCl
inactive: activation [1] -0.25% [at 8.39 µM] | activity change, negative = cytotoxicity [2] 0.227% [at 6.97 µM] | activation (H2AX phosphorylation) [3] -0.95% [at 14 µM] | activation [4] 0.175% [at 7.01 µM] | activity change, negative = cytotoxicity [5] 2.91% [at 14 µM] | activity, negative = inhibition [19] 23.3% [at 8.39 µM] | activity change, negative = cytotoxic [7] -2.36% [at 6.97 µM] | cytotoxicity [8] 0.805% [at 6.97 µM] | activity change, negative = cytotoxic [9] 2.37% [at 6.97 µM] | cytotoxicity increase [10] -1.51% [at 6.97 µM] | activity change, negative = cytotoxicity [11] 3.04% [at 6.97 µM] | viability change, negative = cytotoxic [12] -0.0977% [at 6.97 µM] | max response [13] 5.75% | activity change [14] 2.36% [at 6.97 µM, stronger effect = higher value] | cytotoxicity increase [15] -7.85% [at 6.97 µM] | activity change, negative = cytotoxic [16] 2.68% [at 6.97 µM] | cytotoxicity [17] -10.6% [at 6.97 µM] | cytotoxicity increase [18] -13.3% [at 6.97 µM]

O=[N+]([O-])c1ccc(Cl)cc1Cl
inactive: Potency [1] | Potency [2] | Potency [3] | outcome [4] | Potency [5] | outcome [6] | Potency [7] | Potency [8] | Potency [9] | Potency [10] | Potency [11] | outcome [12] | max response [13] 2.44% | Potency [14] | Potency [15] | Potency [16] | Potency [17] | Potency [18]
